Test results as given in ChEMBL document CHEMBL4513216, “Probing the Open Global Health Chemical Diversity Library for Multistage-Active Starting Points for Next-Generation Antimalarials” (ACS Infect Dis, 2020).
In all, about 68,000 compounds went through this assay and about 2,700 (4%) showed an effect of 50% or more. The full list was thinned out, with strong results kept by preference.

system: Plasmodium berghei; assay: Screen against P. berghei liver stage (PbLuc), transformed with Luciferase, at 2uM; type: functional, HepG2; conditions: tested at 2 uM

SMILES	INHIBITION [%]
CCn1cnnc1CNC(=O)N(C)Cc1ccc(F)c(F)c1	-2.9
CCCS(=O)(=O)CCSc1cccc(C#N)c1	32.97
Cc1ccoc1C1=NNC(=CN2CCn3c(C)nnc3C2)O1	-9.22
CN1C(=O)[C@@H]2CC[C@H]1CN(Cc1cccc(OCc3ccccn3)c1)C2	26.75
CCNc1cc2c(nn1)CCN(C(=O)C1Cc3ccccc3S1)C2 (centres undefined)	27.6
O=C(c1ccnc(-n2cnnc2)c1)N1CCCC2(CCNC2)C1 (centres undefined)	7.67
COCCCN(C)C(=O)Cn1cccc(OC)c1=O	50.59
CSCCC(Nc1nc(C)cc(C)n1)C(=O)NCC1CCOCC1 (centres undefined)	0.62
O=c1ccc2c([nH]1)CCN(S(=O)(=O)c1ccc3c(c1)OCCO3)C2	14.45
COc1cccc(CN2CCCC2c2ccc[nH]2)c1 (centres undefined)	68.02
CS(=O)(=O)CCC(=O)NC1(c2cccc(C(F)(F)F)c2)CCC1	61
CCn1c(O)c(C(C)=O)c2cc(C)ccc21	30.48
Cc1cc(C(=O)N2CCC3(CC2)CC(c2cccnc2)C(=O)N3)no1 (centres undefined)	12.68
CC(C)N(C(=O)CCc1ccco1)C1CCOCC1	76.6
COCCN1C[C@@H]2CC[C@H]1CN(C(=O)CCc1c(C)nn(C)c1C)C2	-23.17
c1ccc(CN2Cc3ccnn3CC(COCc3cccnc3)C2)nc1 (centres undefined)	50.32
c1cnc(N2CCN(CCn3ccnc3-c3ccncc3)CC2)nc1	36.79
COc1ccc2c(=O)ccn(CC(=O)O)c2c1	16.54
COCC1Cn2nnc(-c3cnn(C)c3)c2CN1Cc1cccs1 (centres undefined)	-34.95
O=c1c(NCc2ccco2)c(NCC(O)CN2CCOCC2)c1=O (centres undefined)	53.33
Cc1nc(-c2ccoc2)n(CC(=O)N(C)CC(C)C)c1C	64.82
Cn1cc(N2CC3(CCN(Cc4ccccc4)CC3)OCC2=O)cn1	33.97
CCC(Nc1cccc(OC)c1)C(=O)NCc1ccc2c(c1)OCO2 (centres undefined)	11.6
O=C(Cc1ccc2c(c1)CCC2)N1CCCC(n2cccn2)C1 (centres undefined)	-0.71
COCCO[C@@H]1C[C@H]2CN(C(=O)c3cnccn3)CCN2C1	-1.27
COc1cccc2c1OCC(C(=O)NCCn1nc(C)c(Cl)c1C)C2 (centres undefined)	24.36
CC(C)COC[C@@H]1CC[C@H]2[C@H](CCN2C(=O)c2ccncc2F)O1	31.08

SMILES	INHIBITION [%]
CCC[C@@H]1CN(Cc2ccccc2-c2ccco2)C[C@H]1NC(C)=O	28.19
CCC(=O)N(CC)CCc1nccs1	36.57
COc1c(CNC2CCCc3ccccc32)c(C(C)C)nn1C (centres undefined)	69.22
CN(C)CCOCc1cncc2c1CCN(C(=O)C1CCOCC1)C2	26.48
Cc1ccc(C)n1-c1ccc(C(=O)NCCNc2ncccn2)cc1	1.61
COCC1CC2(CCN(Cc3ccc(OC)cc3)CC2)CN1C(C)C (centres undefined)	2.07
CCN(CCNC(=O)Nc1nnc(C)s1)C(=O)OC(C)(C)C	57.98
COCCN1C[C@@H]2CC[C@H]1CN(CC(=O)Nc1ccn(C)n1)C2	5.28
Cc1cc(C)c(C(=O)N2CCCC(C(=O)CCc3ccccc3)C2)cn1 (centres undefined)	0.73
Cc1cc(C)cc(NC(=O)N(CCC#N)CCCN(C)C)c1	53.81
CSCC(=O)N1CCC(Oc2cccc(C)c2)CC1	10.91
COCc1cc(N2CCc3onc(-c4cccc(OC)c4)c3C2)ncn1	5.28
O=C(NC1CCN(c2ncccc2F)C1)c1cccc(-n2ccnn2)c1 (centres undefined)	25.78
c1cncc(COCC2CN(Cc3ccco3)Cc3ccnn3C2)c1 (centres undefined)	1.22
CC(C)(C)C1CCC(O)(CNC(=O)CCS(C)(=O)=O)CC1 (centres undefined)	-16.28
CC(C)CCOCCNC(=O)Nc1ccc(F)c(C(N)=O)c1	-24.7
CS(=O)(=O)NC[C@]12COC[C@H]1CN(CC1CCCC1)C2	13.65
COCc1cnc2n1CCN(C(=O)C1=CCCCC1)C2C (centres undefined)	11.55
CN1CCS(=O)(=O)[C@@H]2CCN(C(=O)CC(C)(C)C)CC[C@@H]21	50.17
CCCc1ccc(C(=O)N2CCn3c(nnc3C(C)C)C2)cc1	15.08
CC(C)c1ccc2c(c1)CCCN2C(=O)CN(C)S(C)(=O)=O	-20.21
COCCN1CCC12CCN(c1ncccn1)C2 (centres undefined)	30.96
CN(C)C(=O)CN1CCN(c2ncccn2)[C@@H]2CS(=O)(=O)C[C@@H]21	58.69
CNc1nc2c(s1)C(c1ccccc1F)CC(=O)N2 (centres undefined)	-37.62
COCc1nnc(-c2cccc(C(=O)N(C(C)C)C3CCC3)c2)o1	21.97
CNc1cncc(C2CCCN2S(=O)(=O)c2ccc(F)cc2)n1 (centres undefined)	2.8
Cc1cnn(CC2CCCN2C(=O)Cc2n[nH]c3ccccc23)c1 (centres undefined)	3.9
